Paper PMC7862700, “An all-to-all approach to the identification of sequence-specific readers for epigenetic DNA modifications on cytosine”

Legend:
Assay in all cases: DAPPL (digital affinity profiling via proximity ligation, sequencing); 10 mM Tris-HCl pH 7.5, 50 mM NaCl, 1 mM DTT, 4% glycerol, room temperature, 30 min; GST-TFs on glutathione beads, 16-mer random dsDNA library, 0.1% formaldehyde crosslink after washing; high values mean tight binding
[1] = target: T1, FLI1 (Homo sapiens, UniProt Q01543 1-452); conditions: protein: recombinant; tags: N-terminal GST; dsDNA, one strand shown
T1 sequence: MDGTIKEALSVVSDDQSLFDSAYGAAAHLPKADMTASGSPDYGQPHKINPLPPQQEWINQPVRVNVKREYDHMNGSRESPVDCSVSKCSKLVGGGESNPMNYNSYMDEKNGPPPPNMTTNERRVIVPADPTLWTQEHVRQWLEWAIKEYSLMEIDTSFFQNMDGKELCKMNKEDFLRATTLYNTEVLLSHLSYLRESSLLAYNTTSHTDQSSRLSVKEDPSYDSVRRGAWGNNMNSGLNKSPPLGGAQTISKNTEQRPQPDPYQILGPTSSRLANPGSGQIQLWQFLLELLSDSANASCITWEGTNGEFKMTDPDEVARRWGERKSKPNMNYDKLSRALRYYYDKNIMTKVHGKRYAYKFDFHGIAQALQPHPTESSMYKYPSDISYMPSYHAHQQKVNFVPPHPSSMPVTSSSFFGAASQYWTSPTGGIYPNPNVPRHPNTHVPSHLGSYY
How it was run: (§1)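 Human transcription factors were made in yeast as GST fusions, captured on glutathione beads and barcoded with DNA. With a tag-only sample included, the pool was incubated with 200 nmole of a random double-stranded 16-mer DNA library in Tris/NaCl/DTT/glycerol buffer at room temperature for 30 min, then crosslinked with 0.1% formaldehyde after washing, ligated by proximity, amplified and sequenced. For binding signal, each hexamer's read frequency for a factor is divided by its frequency for the tag-only sample.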

[2] = target: T2, ELK1 (Homo sapiens, UniProt P19419 1-428); conditions: protein: recombinant; tags: N-terminal GST; dsDNA, one strand shown
T2 sequence: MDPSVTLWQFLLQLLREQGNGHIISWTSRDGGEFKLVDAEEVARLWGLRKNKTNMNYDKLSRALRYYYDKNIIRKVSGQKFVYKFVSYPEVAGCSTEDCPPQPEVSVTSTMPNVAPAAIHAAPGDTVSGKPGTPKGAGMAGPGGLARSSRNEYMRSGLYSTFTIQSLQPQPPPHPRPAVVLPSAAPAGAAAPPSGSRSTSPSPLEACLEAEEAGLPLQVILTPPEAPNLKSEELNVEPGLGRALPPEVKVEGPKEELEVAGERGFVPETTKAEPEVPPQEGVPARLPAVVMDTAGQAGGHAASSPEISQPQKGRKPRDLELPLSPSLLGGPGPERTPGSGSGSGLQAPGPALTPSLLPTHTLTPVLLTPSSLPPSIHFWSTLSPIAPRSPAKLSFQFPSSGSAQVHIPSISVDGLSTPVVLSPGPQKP
How it was run: as §1

[3] = target: T3, GABPA (Homo sapiens, UniProt Q06546 1-454); conditions: protein: recombinant; tags: N-terminal GST; dsDNA, one strand shown
T3 sequence: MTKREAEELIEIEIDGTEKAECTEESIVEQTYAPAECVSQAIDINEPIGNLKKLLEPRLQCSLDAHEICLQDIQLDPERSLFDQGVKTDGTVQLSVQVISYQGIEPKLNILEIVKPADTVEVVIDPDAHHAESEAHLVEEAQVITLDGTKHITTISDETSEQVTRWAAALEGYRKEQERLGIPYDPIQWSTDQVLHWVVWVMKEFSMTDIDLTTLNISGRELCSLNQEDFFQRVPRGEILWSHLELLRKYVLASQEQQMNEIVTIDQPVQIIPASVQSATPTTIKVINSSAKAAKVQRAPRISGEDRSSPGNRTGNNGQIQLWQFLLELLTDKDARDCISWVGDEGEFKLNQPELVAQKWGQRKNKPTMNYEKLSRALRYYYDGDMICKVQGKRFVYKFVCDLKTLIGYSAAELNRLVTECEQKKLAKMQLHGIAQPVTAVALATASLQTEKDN
How it was run: as §1

[4] = target: T4, ERG (Homo sapiens, UniProt P11308 1-479); conditions: protein: recombinant; tags: N-terminal GST; dsDNA, one strand shown
T4 sequence: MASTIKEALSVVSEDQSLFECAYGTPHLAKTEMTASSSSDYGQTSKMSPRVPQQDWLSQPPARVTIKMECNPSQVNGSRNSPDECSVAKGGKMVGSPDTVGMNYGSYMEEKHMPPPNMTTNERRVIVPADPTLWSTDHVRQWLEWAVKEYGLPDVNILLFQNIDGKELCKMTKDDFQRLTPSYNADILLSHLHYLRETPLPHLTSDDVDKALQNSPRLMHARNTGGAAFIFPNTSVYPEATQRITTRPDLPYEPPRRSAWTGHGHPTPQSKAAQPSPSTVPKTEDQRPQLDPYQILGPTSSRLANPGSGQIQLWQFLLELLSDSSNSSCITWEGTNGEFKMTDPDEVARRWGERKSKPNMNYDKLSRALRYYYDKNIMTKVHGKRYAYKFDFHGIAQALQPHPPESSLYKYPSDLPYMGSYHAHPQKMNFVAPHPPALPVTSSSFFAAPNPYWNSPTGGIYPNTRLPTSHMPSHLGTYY
How it was run: as §1

[5] = target: ELF1 (Homo sapiens, UniProt P32519 1-619); conditions: protein: recombinant; tags: N-terminal GST; dsDNA, one strand shown
How it was run: as §1

[6] = target: T5, EHF (Homo sapiens, UniProt Q9NZC4 1-300); conditions: protein: recombinant; tags: N-terminal GST; dsDNA, one strand shown
T5 sequence: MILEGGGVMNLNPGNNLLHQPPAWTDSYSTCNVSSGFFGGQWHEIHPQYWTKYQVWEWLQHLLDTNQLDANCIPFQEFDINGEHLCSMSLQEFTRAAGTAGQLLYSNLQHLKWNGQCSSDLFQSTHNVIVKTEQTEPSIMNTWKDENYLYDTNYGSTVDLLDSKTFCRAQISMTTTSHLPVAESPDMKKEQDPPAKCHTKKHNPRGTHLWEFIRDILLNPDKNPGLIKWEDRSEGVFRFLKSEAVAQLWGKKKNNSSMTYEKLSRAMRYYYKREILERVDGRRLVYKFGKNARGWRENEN
How it was run: as §1

[7] = target: SPI1 (Homo sapiens, UniProt P17947 1-270); conditions: protein: recombinant; tags: N-terminal GST; dsDNA, one strand shown
How it was run: as §1

[8] = target: SPIB (Homo sapiens, UniProt Q01892 1-262); conditions: protein: recombinant; tags: N-terminal GST; dsDNA, one strand shown
How it was run: as §1

[9] = target: T6, ELK3 (Homo sapiens, UniProt P41970 1-407); conditions: protein: recombinant; tags: N-terminal GST; dsDNA, one strand shown
T6 sequence: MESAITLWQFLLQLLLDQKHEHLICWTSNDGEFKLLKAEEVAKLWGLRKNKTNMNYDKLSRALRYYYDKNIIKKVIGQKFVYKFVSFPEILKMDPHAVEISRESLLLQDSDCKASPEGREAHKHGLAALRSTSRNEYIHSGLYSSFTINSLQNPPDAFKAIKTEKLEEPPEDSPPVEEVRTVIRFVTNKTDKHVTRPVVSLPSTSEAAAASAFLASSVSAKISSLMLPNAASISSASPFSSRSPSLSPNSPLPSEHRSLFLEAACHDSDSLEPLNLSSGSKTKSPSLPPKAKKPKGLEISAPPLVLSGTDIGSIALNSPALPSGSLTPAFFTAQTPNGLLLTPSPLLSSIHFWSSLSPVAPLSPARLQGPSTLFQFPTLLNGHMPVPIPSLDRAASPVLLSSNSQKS
How it was run: as §1

[10] = target: T7, FEV (Homo sapiens, UniProt Q99581 1-238); conditions: protein: recombinant; tags: N-terminal GST; dsDNA, one strand shown
T7 sequence: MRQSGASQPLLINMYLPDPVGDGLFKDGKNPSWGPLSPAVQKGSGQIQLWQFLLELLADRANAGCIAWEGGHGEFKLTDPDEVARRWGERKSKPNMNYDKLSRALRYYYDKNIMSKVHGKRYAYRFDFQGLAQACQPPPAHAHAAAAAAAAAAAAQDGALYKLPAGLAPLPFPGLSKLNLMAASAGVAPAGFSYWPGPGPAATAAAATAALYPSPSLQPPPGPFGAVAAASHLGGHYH
How it was run: as §1

[11] = target: ETV5 (Homo sapiens, UniProt P41161 1-510); conditions: protein: recombinant; tags: N-terminal GST; dsDNA, one strand shown
How it was run: as §1

[12] = target: HSF1 (Homo sapiens, UniProt Q00613 1-529); conditions: protein: recombinant; tags: N-terminal GST; chain copies: 3; dsDNA, one strand shown
How it was run: as §1

[13] = target: T8, SPIC (Homo sapiens, UniProt Q8N5J4 1-248); conditions: protein: recombinant; tags: N-terminal GST; dsDNA, one strand shown
T8 sequence: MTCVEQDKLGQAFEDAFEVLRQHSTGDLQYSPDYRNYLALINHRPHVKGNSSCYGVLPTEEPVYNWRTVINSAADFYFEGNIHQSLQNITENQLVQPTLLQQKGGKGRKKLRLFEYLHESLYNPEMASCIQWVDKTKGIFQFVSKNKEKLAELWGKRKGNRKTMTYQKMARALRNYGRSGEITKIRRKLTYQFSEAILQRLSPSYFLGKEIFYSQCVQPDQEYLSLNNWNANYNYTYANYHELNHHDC
How it was run: as §1

[14] = target: ELF4 (Homo sapiens, UniProt Q99607 1-663); conditions: protein: recombinant; tags: N-terminal GST; dsDNA, one strand shown
How it was run: as §1

[15] = target: T9, ELK4 (Homo sapiens, UniProt P28324-2 1-405); conditions: protein: recombinant; tags: N-terminal GST; dsDNA, one strand shown
T9 sequence: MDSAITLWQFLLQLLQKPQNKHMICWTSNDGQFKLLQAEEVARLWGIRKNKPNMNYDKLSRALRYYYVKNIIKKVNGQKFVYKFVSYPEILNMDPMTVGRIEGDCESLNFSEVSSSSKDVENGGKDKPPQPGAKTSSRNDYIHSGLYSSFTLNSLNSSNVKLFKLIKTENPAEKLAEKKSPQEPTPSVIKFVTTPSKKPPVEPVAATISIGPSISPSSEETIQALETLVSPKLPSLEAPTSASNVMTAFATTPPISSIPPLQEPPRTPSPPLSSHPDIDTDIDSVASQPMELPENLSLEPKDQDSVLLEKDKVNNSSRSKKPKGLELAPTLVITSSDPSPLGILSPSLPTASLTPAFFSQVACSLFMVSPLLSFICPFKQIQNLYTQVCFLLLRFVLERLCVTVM
How it was run: as §1

[16] = target: T10, ETV2 (Homo sapiens, UniProt O00321 1-342); conditions: protein: recombinant; tags: N-terminal GST; dsDNA, one strand shown
T10 sequence: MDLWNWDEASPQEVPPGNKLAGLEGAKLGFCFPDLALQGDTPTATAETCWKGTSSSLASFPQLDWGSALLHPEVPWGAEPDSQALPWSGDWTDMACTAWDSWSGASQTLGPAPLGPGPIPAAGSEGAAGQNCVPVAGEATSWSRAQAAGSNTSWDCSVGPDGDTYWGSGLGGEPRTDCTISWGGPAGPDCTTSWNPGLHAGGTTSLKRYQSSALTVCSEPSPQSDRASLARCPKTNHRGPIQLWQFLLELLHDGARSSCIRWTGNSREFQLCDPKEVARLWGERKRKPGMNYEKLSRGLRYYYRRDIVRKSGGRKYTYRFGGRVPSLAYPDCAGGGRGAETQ
How it was run: as §1

[17] = target: T11, ELF3 (Homo sapiens, UniProt P78545 1-371); conditions: protein: recombinant; tags: N-terminal GST; dsDNA, one strand shown
T11 sequence: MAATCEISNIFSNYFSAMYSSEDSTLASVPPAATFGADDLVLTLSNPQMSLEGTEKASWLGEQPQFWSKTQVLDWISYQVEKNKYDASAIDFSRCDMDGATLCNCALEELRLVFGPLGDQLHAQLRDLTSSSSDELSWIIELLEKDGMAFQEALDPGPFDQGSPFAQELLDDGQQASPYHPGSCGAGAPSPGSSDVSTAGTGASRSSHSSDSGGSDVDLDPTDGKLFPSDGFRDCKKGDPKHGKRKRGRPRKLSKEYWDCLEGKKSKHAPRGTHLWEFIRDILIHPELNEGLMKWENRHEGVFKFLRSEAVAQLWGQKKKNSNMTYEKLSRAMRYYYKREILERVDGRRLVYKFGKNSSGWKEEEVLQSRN
How it was run: as §1

[18] = target: CRX (Homo sapiens, UniProt O43186 1-299); conditions: protein: recombinant; tags: N-terminal GST; dsDNA, one strand shown
How it was run: as §1

[19] = target: ETV1 (Homo sapiens, UniProt P50549 1-477); conditions: protein: recombinant; tags: N-terminal GST; dsDNA, one strand shown
How it was run: as §1

Chain of HSF1 (Q00613 whole entry): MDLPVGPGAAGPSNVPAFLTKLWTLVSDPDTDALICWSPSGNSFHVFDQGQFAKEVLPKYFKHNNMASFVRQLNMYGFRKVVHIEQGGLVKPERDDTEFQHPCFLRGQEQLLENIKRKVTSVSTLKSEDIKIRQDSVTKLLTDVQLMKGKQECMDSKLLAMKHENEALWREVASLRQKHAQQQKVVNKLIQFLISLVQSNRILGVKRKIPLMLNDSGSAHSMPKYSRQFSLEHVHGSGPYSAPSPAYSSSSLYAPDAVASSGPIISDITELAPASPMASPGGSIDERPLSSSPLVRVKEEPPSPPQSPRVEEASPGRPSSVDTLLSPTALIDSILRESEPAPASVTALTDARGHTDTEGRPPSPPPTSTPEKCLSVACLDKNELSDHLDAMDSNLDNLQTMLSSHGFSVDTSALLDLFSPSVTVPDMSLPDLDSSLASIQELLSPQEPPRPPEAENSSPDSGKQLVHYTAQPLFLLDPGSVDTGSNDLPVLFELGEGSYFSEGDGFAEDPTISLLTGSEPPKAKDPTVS
Chain of SPIB (Q01892 whole entry): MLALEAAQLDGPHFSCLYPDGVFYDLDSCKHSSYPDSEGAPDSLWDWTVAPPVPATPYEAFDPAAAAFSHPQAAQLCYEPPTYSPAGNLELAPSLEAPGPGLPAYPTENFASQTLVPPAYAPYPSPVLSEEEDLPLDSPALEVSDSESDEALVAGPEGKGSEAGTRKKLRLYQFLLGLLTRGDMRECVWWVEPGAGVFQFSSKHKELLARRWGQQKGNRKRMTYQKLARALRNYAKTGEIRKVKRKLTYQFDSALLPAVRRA
Chain of CRX (O43186 whole entry): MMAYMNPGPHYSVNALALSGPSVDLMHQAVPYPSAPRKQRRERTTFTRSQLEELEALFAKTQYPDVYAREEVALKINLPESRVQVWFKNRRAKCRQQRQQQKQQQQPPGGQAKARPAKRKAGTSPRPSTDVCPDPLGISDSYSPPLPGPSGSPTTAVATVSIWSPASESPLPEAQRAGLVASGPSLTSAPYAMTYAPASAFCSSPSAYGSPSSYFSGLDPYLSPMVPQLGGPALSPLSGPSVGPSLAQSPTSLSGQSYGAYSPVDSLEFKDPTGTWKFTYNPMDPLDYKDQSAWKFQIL
Chain of ELF4 (Q99607 whole entry): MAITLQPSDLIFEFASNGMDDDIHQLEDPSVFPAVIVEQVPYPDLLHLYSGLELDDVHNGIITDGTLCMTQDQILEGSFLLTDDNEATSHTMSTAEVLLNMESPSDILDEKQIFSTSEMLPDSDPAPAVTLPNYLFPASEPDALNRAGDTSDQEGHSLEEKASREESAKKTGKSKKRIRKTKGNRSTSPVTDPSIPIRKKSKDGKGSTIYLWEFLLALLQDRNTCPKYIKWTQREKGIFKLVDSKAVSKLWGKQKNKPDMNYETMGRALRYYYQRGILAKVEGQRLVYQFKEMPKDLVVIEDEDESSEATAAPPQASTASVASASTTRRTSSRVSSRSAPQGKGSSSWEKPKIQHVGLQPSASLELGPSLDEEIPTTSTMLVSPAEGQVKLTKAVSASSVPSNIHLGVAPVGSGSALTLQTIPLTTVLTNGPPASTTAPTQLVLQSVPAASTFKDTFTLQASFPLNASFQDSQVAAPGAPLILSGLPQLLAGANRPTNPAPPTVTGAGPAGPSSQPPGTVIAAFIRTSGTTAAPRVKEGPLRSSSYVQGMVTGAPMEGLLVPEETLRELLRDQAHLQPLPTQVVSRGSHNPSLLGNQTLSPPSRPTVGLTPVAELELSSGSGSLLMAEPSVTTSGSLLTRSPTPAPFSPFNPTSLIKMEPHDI
Chain of ELF1 (P32519 whole entry): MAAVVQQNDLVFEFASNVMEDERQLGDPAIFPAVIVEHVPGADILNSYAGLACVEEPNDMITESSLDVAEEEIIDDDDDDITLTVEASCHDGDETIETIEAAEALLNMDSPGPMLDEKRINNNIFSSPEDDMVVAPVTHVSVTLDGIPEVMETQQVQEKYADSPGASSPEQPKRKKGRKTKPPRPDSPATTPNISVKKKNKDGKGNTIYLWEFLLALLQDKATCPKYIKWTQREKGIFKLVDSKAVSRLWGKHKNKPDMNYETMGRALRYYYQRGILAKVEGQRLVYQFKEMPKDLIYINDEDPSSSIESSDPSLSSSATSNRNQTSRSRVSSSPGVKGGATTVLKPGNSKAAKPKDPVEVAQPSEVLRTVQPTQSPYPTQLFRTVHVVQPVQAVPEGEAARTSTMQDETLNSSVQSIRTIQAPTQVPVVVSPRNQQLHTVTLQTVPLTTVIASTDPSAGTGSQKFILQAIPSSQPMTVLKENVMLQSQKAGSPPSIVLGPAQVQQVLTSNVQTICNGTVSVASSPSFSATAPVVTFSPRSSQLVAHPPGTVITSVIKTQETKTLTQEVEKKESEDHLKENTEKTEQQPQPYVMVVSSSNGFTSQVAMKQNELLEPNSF
Chain of ETV1 (P50549 whole entry): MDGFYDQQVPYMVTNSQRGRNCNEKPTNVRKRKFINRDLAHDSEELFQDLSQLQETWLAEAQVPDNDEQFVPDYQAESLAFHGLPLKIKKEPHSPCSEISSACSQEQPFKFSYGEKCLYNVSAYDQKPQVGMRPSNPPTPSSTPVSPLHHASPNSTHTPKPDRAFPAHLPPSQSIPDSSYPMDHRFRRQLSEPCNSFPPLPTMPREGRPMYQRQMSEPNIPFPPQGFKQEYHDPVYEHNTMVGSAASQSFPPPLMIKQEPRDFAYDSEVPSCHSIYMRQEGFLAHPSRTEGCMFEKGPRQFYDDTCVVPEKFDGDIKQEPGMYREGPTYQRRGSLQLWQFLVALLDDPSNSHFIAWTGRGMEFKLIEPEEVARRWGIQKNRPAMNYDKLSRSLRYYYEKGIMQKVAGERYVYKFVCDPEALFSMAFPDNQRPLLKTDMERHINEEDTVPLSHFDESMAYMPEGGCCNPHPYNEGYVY
Chain of ETV5 (P41161 whole entry): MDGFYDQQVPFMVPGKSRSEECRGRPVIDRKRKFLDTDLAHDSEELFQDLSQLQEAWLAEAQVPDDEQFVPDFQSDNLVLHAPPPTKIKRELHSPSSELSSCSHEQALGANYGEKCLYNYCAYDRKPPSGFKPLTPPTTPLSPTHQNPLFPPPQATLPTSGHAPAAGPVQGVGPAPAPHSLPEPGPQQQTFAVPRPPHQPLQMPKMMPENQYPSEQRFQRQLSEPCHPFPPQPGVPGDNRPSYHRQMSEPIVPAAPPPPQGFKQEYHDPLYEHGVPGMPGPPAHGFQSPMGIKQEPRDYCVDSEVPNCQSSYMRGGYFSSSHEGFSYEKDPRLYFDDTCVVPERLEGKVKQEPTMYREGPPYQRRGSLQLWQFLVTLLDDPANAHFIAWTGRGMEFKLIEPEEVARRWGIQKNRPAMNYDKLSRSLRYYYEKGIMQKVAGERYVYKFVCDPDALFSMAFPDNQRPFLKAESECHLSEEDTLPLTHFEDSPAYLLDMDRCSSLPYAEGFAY

TTGCTA
binding signal [1]: 1.38 fold enrichment (6-mer frequency, TF over GST control)
binding signal [2]: 1.27 fold enrichment (6-mer frequency, TF over GST control)
binding signal [3]: 1.27 fold enrichment (6-mer frequency, TF over GST control)
binding signal [4]: 1.26 fold enrichment (6-mer frequency, TF over GST control)
binding signal [5]: 1.3 fold enrichment (6-mer frequency, TF over GST control)
binding signal [6]: 1.33 fold enrichment (6-mer frequency, TF over GST control)
binding signal [7]: 1.31 fold enrichment (6-mer frequency, TF over GST control)
binding signal [8]: 1.37 fold enrichment (6-mer frequency, TF over GST control)
binding signal [9]: 1.33 fold enrichment (6-mer frequency, TF over GST control)
binding signal [10]: 1.24 fold enrichment (6-mer frequency, TF over GST control)
binding signal [11]: 1.3 fold enrichment (6-mer frequency, TF over GST control)
binding signal [12]: 1.48 fold enrichment (6-mer frequency, TF over GST control)
binding signal [13]: 1.4 fold enrichment (6-mer frequency, TF over GST control)
binding signal [14]: 1.29 fold enrichment (6-mer frequency, TF over GST control)
binding signal [15]: 1.46 fold enrichment (6-mer frequency, TF over GST control)
binding signal [16]: 1.35 fold enrichment (6-mer frequency, TF over GST control)
binding signal [17]: 1.31 fold enrichment (6-mer frequency, TF over GST control)
binding signal [18]: 1.5 fold enrichment (6-mer frequency, TF over GST control)
binding signal [19]: 1.37 fold enrichment (6-mer frequency, TF over GST control)
